Measurements published in PubChem BioAssay (NCI).
Several values for one entry are separate records, joined by “and”; a condition that tells them apart may be missing. Equal entries are not always repeated. Compounds without any hit were thinned out: in the full panel of roughly 83,000, 20% have a hit.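 Percent growth is the endpoint: 0 to 100 indicates growth inhibition (40 means 60% inhibition), 0 means no net growth, and negative values indicate cell death.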 Activity calls are given as the source filed them. The calls were made as follows: active = growth percent below 10; inactive = the rest.

Assays:
Experiment in all cases: NCI-60 one-dose screen, 48 h (100 = growth as untreated, 0 = no growth, -100 = all killed)
Conditions in all cases: 10 µM unless noted
NCI-H23 lung = test system: NCI-H23 lung
NCI-H226 lung = test system: NCI-H226 lung
NCI-H322M lung = test system: NCI-H322M lung
HOP-62 NSCLC = test system: HOP-62 NSCLC
NCI-H460 lung = test system: NCI-H460 lung
HOP-92 NSCLC = test system: HOP-92 NSCLC
NCI-H522 lung = test system: NCI-H522 lung
A549/ATCC NSCLC = test system: A549/ATCC NSCLC
786-0 renal = test system: 786-0 renal
COLO 205 colon = test system: COLO 205 colon
DU-145 prostate = test system: DU-145 prostate
K-562 leukemia = test system: K-562 leukemia
MALME-3M melanoma = test system: MALME-3M melanoma
MDA-MB-231 breast = test system: MDA-MB-231 breast
RXF 393 renal = test system: RXF 393 renal
SF-268 CNS = test system: SF-268 CNS
SF-295 CNS = test system: SF-295 CNS
SF-539 CNS = test system: SF-539 CNS
UACC-257 melanoma = test system: UACC-257 melanoma
M14 melanoma = test system: M14 melanoma

Measured: growth

CCCCOC1NC(=O)NC(=O)C1(F)C(=O)OCC (stereo not given)
11.3% (inactive) and 5.65% (active): SF-539 CNS
inactive: NCI-H23 lung 79.6% and 55.9% | NCI-H226 lung 101% and 102% | NCI-H322M lung 74% and 67.9% | HOP-62 NSCLC 76.9% and 43.3% | NCI-H460 lung 47.2% and 25.6% | HOP-92 NSCLC 67.6% and 85.6% | NCI-H522 lung 80.1% | A549/ATCC NSCLC 48.8% and 46.3% | 786-0 renal 93% and 67.6% | COLO 205 colon 61.7% and 53.9% | DU-145 prostate 73% and 51.5% | K-562 leukemia 88.1% and 57.4% | MALME-3M melanoma 65.7% and 65.1% | MDA-MB-231 breast 92.8% and 75% | RXF 393 renal 98.1% and 82.7% | SF-268 CNS 98.8% and 83.1% | SF-295 CNS 94.1% and 93.7% | UACC-257 melanoma 77.2% | M14 melanoma 71.4% and 71.3%

COc1ccc(S(=O)(=O)c2ccc(F)cc2)cc1
inactive: NCI-H23 lung 102% | NCI-H226 lung 97.1% | NCI-H322M lung 117% | HOP-62 NSCLC 109% | NCI-H460 lung 114% | HOP-92 NSCLC 92.7% | NCI-H522 lung 83.3% | A549/ATCC NSCLC 82.4% | 786-0 renal 103% | COLO 205 colon 113% | DU-145 prostate 113% | K-562 leukemia 115% | MALME-3M melanoma 93% | MDA-MB-231 breast 94.2% | RXF 393 renal 138% | SF-268 CNS 101% | SF-295 CNS 116% | SF-539 CNS 111% | UACC-257 melanoma 93.8% | M14 melanoma 101%

CCCC(=O)Oc1ccc(CC)cc1
inactive: NCI-H23 lung 96.5% | NCI-H226 lung 110% | NCI-H322M lung 106% | HOP-62 NSCLC 98.9% | NCI-H460 lung 105% | HOP-92 NSCLC 115% | NCI-H522 lung 93% | A549/ATCC NSCLC 101% | 786-0 renal 99.7% | COLO 205 colon 104% | DU-145 prostate 109% | K-562 leukemia 96.7% | MALME-3M melanoma 104% | MDA-MB-231 breast 111% | RXF 393 renal 117% | SF-268 CNS 96.9% | SF-295 CNS 98.5% | SF-539 CNS 101% | UACC-257 melanoma 94.2% | M14 melanoma 99%

CC(C)(C(=O)c1cccnc1)c1cccnc1
inactive: NCI-H23 lung 107% and 133% | NCI-H226 lung 96.6% and 89.7% | NCI-H322M lung 92% and 103% | HOP-62 NSCLC 109% and 103% | NCI-H460 lung 103% and 101% | HOP-92 NSCLC 89.3% | NCI-H522 lung 93.5% and 100% | A549/ATCC NSCLC 86.5% and 108% | 786-0 renal 103% and 99.5% | COLO 205 colon 113% and 117% | DU-145 prostate 112% and 114% | K-562 leukemia 104% and 115% | MALME-3M melanoma 96.3% and 125% | MDA-MB-231 breast 96.4% and 119% | RXF 393 renal 105% and 119% | SF-268 CNS 107% and 106% | SF-295 CNS 95.7% and 124% | SF-539 CNS 99.5% and 95.9% | UACC-257 melanoma 97.3% and 115% | M14 melanoma 101% and 92.2%

Cc1cc2nc3ccc(=[N+](C)C)cc-3sc2cc1N
4.64% (active) and 15.1% (inactive): SF-295 CNS
0.425% (active) and 42.7% (inactive): HOP-62 NSCLC
inactive: NCI-H23 lung 21.7% | NCI-H226 lung 43.3% and 58.9% | NCI-H322M lung 22.6% and 38.3% | 786-0 renal 39.4% and 35.9% | RXF 393 renal 51.6% and 36% | UACC-257 melanoma 24.9% and 61.4%
43.1% (inactive) and 8.68% (active): HOP-92 NSCLC
-55.4% (active) and 13% (inactive): NCI-H522 lung
active: NCI-H460 lung 6.67% and 7.84% | A549/ATCC NSCLC 6.81% and 7.05% | COLO 205 colon -68.6% and -23.5% | DU-145 prostate 3.25% and -41.6% | K-562 leukemia 7.3% | MALME-3M melanoma -47.8% and -3.68% | MDA-MB-231 breast -18.8% and -10.4% | SF-268 CNS -8.64% and -29.4% | SF-539 CNS -39.6% and 3.1% | M14 melanoma -26.3% and 8.5%

CC(=O)c1cccc(OC(=O)c2ccccc2)c1
inactive: NCI-H23 lung 101% | NCI-H226 lung 101% | NCI-H322M lung 136% | HOP-62 NSCLC 104% | NCI-H460 lung 107% | HOP-92 NSCLC 82.9% | NCI-H522 lung 84.7% | A549/ATCC NSCLC 99% | 786-0 renal 102% | COLO 205 colon 107% | DU-145 prostate 114% | K-562 leukemia 92% | MALME-3M melanoma 110% | MDA-MB-231 breast 102% | RXF 393 renal 117% | SF-268 CNS 106% | SF-295 CNS 124% | SF-539 CNS 109% | UACC-257 melanoma 101% | M14 melanoma 93.1%

NC(=O)Cc1nc(O)cc(=O)[nH]1
inactive: NCI-H23 lung 107% | NCI-H226 lung 99.1% | NCI-H322M lung 103% | HOP-62 NSCLC 81.6% | NCI-H460 lung 105% | HOP-92 NSCLC 91.7% | NCI-H522 lung 77% | A549/ATCC NSCLC 89.8% | 786-0 renal 98.4% | COLO 205 colon 108% | DU-145 prostate 115% | K-562 leukemia 102% | MALME-3M melanoma 103% | MDA-MB-231 breast 96.5% | RXF 393 renal 107% | SF-268 CNS 102% | SF-295 CNS 96.5% | SF-539 CNS 101% | UACC-257 melanoma 86.4% | M14 melanoma 101%

CCOP(=O)(OCC)/C(C#N)=C/c1c(C)[nH]c2ccccc12
inactive: NCI-H23 lung 103% | NCI-H226 lung 84% | NCI-H322M lung 107% | HOP-62 NSCLC 89.1% | NCI-H460 lung 101% | HOP-92 NSCLC 84% | NCI-H522 lung 87.1% | A549/ATCC NSCLC 93.1% | 786-0 renal 106% | COLO 205 colon 107% | DU-145 prostate 107% | K-562 leukemia 94.6% | MALME-3M melanoma 105% | MDA-MB-231 breast 90.4% | RXF 393 renal 108% | SF-268 CNS 102% | SF-295 CNS 95.1% | SF-539 CNS 99% | UACC-257 melanoma 92.6% | M14 melanoma 92.4%

Cc1c(Cl)cc(Cl)c(N)c1Cl
inactive: NCI-H23 lung 103% | NCI-H226 lung 102% | NCI-H322M lung 115% | HOP-62 NSCLC 107% | NCI-H460 lung 105% | HOP-92 NSCLC 76.9% | NCI-H522 lung 97.4% | A549/ATCC NSCLC 107% | 786-0 renal 109% | COLO 205 colon 108% | DU-145 prostate 121% | K-562 leukemia 106% | MALME-3M melanoma 109% | MDA-MB-231 breast 98.9% | RXF 393 renal 108% | SF-268 CNS 104% | SF-295 CNS 102% | SF-539 CNS 96.4% | UACC-257 melanoma 106% | M14 melanoma 105%

CCCCCCC(C)CC1=C(O)c2ccccc2C(=O)C1=O (stereo not given)
inactive: NCI-H23 lung 42.2% | NCI-H226 lung 37.3% | NCI-H322M lung 51.7% | HOP-62 NSCLC 59.3% | NCI-H460 lung 14.3% | HOP-92 NSCLC 67% | NCI-H522 lung 56.2% | A549/ATCC NSCLC 36% | 786-0 renal 27.1% | COLO 205 colon 80.2% | DU-145 prostate 45.2% | K-562 leukemia 31.1% | MALME-3M melanoma 54.9% | MDA-MB-231 breast 66.2% | RXF 393 renal 60% | SF-268 CNS 53.2% | SF-295 CNS 35.4% | SF-539 CNS 34% | UACC-257 melanoma 38.2% | M14 melanoma 44.1%

CCn1c2ccc(N(C)C)cc2c2cc(N(C)C)ccc21
inactive: NCI-H23 lung 92.1% | NCI-H226 lung 97.4% | NCI-H322M lung 95.2% | HOP-62 NSCLC 90.2% | NCI-H460 lung 99.8% | HOP-92 NSCLC 90.6% | NCI-H522 lung 77.3% | A549/ATCC NSCLC 85.7% | 786-0 renal 102% | COLO 205 colon 46.8% | DU-145 prostate 108% | K-562 leukemia 90.6% | MALME-3M melanoma 111% | MDA-MB-231 breast 83.8% | RXF 393 renal 97.3% | SF-268 CNS 92.8% | SF-295 CNS 104% | SF-539 CNS 100% | UACC-257 melanoma 93% | M14 melanoma 102%

COc1ccc(/C=N/NC(N)=S)cc1
inactive: NCI-H23 lung 89.2% | NCI-H226 lung 105% | NCI-H322M lung 103% | HOP-62 NSCLC 93.4% | NCI-H460 lung 103% | HOP-92 NSCLC 68.4% | NCI-H522 lung 89.4% | A549/ATCC NSCLC 82.1% | 786-0 renal 98.3% | COLO 205 colon 106% | DU-145 prostate 110% | K-562 leukemia 106% | MALME-3M melanoma 94.4% | MDA-MB-231 breast 101% | RXF 393 renal 95.8% | SF-268 CNS 104% | SF-295 CNS 106% | SF-539 CNS 103% | UACC-257 melanoma 102% | M14 melanoma 96.3%

CNc1ccc(Cl)cc1S(=O)(=O)c1ccccc1[N+](=O)[O-]
inactive: NCI-H23 lung 87.9% and 98.3% | NCI-H226 lung 114% and 103% | NCI-H322M lung 89.1% and 91% | HOP-62 NSCLC 147% and 94.8% | NCI-H460 lung 107% and 108% | HOP-92 NSCLC 93% and 100% | NCI-H522 lung 78.3% and 75% | A549/ATCC NSCLC 23.3% and 94.4% | 786-0 renal 116% and 100% | COLO 205 colon 117% | DU-145 prostate 105% | K-562 leukemia 55.7% and 73.3% | MALME-3M melanoma 78.2% and 91.1% | MDA-MB-231 breast 77.7% and 97% | RXF 393 renal 25.1% and 126% | SF-268 CNS 106% and 90.6% | SF-295 CNS 108% and 104% | SF-539 CNS 86.4% and 98.3% | UACC-257 melanoma 75.7% and 89.8% | M14 melanoma 115% and 83.4%
